Screening results (PubChem)
CYP2C9 activ – CYP2C9 (human) activation. 1.4% of 96,000 active. AID 1024. activation factor at 5 µM. recombinant CYP2C9, luciferin-H conversion, luminescence; hits give high values; factor 1 = untreated enzyme, 0 = blocked. P11712;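 active = activation factor of 2 or more for CYP2C9 at a 5 µM dose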;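 also: 0 = sulfaphenazole-blocked wells and 1 = vehicle-only wells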
Target sequence (P11712 whole entry, looked up): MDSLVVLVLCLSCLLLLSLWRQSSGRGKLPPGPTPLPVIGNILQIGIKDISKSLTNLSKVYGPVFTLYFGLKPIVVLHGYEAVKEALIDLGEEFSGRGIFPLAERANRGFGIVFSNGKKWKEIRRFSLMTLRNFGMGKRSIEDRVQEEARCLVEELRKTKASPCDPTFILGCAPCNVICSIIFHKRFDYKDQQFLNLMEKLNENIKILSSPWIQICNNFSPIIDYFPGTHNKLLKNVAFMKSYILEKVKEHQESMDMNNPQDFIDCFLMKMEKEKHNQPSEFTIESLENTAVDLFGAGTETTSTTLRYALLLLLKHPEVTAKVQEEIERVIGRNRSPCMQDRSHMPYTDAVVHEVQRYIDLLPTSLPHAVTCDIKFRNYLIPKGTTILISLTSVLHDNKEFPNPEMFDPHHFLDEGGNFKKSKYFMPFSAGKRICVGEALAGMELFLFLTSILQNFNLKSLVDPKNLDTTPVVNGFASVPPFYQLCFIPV
CYP2C19 activ – increases human CYP2C19 enzyme activity; P33261; recombinant CYP2C19, luciferin-H EGE luminescence; hits give high values; 0 = fully inhibited enzyme, 1 = untreated enzyme; activation factor at 5 µM; 96,000 tested, under 10 active;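 active = activation factor of at least 2 at 5 µM in the primary screen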;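 also: 0 = wells with 2.5 mM tranylcypromine and 1 = vehicle-only wells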
PostGolgi yeast – growth inhibition of a yeast mutant, post-Golgi transport screen | inhibition, % at 10 µM | 0.9% of 98,000 active | post-Golgi transport phenotypic cell assay;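 also: yeast cells grown in 1536-well plates; yeast grown about 18 h at 30C before absorbance read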
CYP2C19 inhib – human CYP2C19 inhibition; AID 778; 21% of 96,000 active; CYP2C19 Supersomes, luciferin-H EGE luminescence, 30 min; inhibition, % at 5 µM; P33261;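 active = CYP2C19 inhibition above a set limit at 5 µM in the primary screen, cut at about 50% in these data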;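 also: plate controls were negative control wells for no effect and 2.5 mM tranylcypromine positive control for full effect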
PostGolgi ctrl – inhibits growth of the yeast control strain; efflux-deficient yeast background strain, growth absorbance A615, 16 h; inhibition, % at 10 µM; 5% of 98,000 active; AID 738
CYP2C9 inhib – inhibitors of human CYP2C9; P11712; CYP2C9 Supersomes, luciferin-H conversion, luminescence; inhibition, % at 5 µM; 20% of 96,000 active;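 active = blocking of liver enzyme CYP2C9 beyond about 50% at 5 µM, limit read from the data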
Starred values were filed as active, the others as inactive; . = not tested or not shown. An excerpt weighted towards active compounds, which were near 32% of everything screened. Rule as the data show it, unless noted: active = inhibition above about 30%; inactive = the rest.

SMILES	CYP2C9 activ	CYP2C19 activ	PostGolgi yeast	CYP2C19 inhib	PostGolgi ctrl	CYP2C9 inhib
COc1ccc(N2CCN(C(=O)CSc3nnc(COc4cccc5cccnc45)o3)CC2)cc1	1	1	-3	0	3	2
Cc1[nH]n2c(=O)cc(Cc3ccccc3)nc2c1C#N	0.2	1.1	0	-6	16	77*
Cc1ccc([N+](=O)[O-])c2cccnc12	1.1	0.8	-12	19	-2	-6
Cc1nn(CCCC(=O)N2CCc3ccccc3C2)c(=O)c2cc3sccc3n12	0.5	0.5	11	54*	16	51*
O=C(c1cccc(S(=O)(=O)N2CCCCC2)c1)N1CCOCC1	0.9	1	1	2	2	5
c1ccc(COc2ccc(CNn3cnnc3)cc2)cc1	0.8	0.8	-1	25	19	24
COc1ccc(-c2c(C#N)c(C)nc3c2C(=O)c2ccccc2-3)cc1	0.5	0.4	-13	57*	19	48
O=C1CS/C(=C\[N+](=O)[O-])N1c1ccc(OC(F)(F)F)cc1	1	0.6	-3	38	23	-3
COc1ccc(Cn2c(N)c(C#N)c3nc4ccccc4nc32)cc1	0.7	0.8	-6	20	4	26
O=C(CSc1nc2ccncc2[nH]1)Nc1ccccc1C(F)(F)F	0.5	0.4	1	60*	7	48
O=C(O)CCC(=O)Nc1ccc(Cc2ccc(NC(=O)CCC(=O)O)cc2)cc1	1	1	-10	5	19	4
O=C(NCCCN1CCOCC1)C(Sc1ccccc1)c1ccccc1 (stereo not drawn)	1.1	0.7	24	34	-2	-9
Cc1cccc(C)c1N(CC(=O)NN=C1CCCCCC1)S(C)(=O)=O	0.8	0.8	-1	22	8	17
O=C(Cc1cccs1)NCc1cccs1	0.9	0.5	1	46	10	14
COc1cccc(CC(=O)NCC2COc3ccccc3O2)c1OC (stereo not drawn)	0.7	0.4	0	64*	3	28
O=C(c1ccc(Nc2cccc(C(F)(F)F)c2)nc1)N1CCCC1	0.3	0.4	-2	60*	10	66*
Cc1cccc(C)c1NC(=O)N1C2CCCC1CC(NC(=O)C(C)(C)C)C2 (stereo not drawn)	0.8	1	-3	1	5	18
COC(=O)C1=C(C)N(Cc2cccnc2)C(=O)C1	.	.	0	.	3	.
Cn1c(SCC(=O)NC(C)(C)C)nnc1-c1cccc(NC(=O)c2ccccc2F)c1	1	0.9	-1	5	1	2
CCOc1cc(NC2CS(=O)(=O)CC2O)c(OCC)cc1NC(=O)c1ccccc1 (stereo not drawn)	0.9	1	-1	0	3	9
COc1ccccc1N1CCN(S(=O)(=O)c2ccc3c4c(cccc24)C(=O)N3)CC1	0.8	0.7	-6	31	13	16
Clc1ccccc1CSc1nc2ccncc2[nH]1	0.7	0	-2	99*	11	32
CC(C)COC(=O)c1cc(-c2ccc(/C=N/n3cnnc3)o2)ccc1Cl	0.6	0.8	5	23	36*	38
C=CCNC(=O)CN(c1ccc(F)cc1)S(=O)(=O)c1ccc(OC)cc1	0.4	0.1	1	92*	1	64*
CC(=O)Nc1ccc(S(=O)(=O)NC(CC(=O)NCCC2=CCCCC2)C(C)C)cc1 (stereo not drawn)	0.7	0.1	9	95*	9	32
SMILES	CYP2C9 activ	CYP2C19 activ	PostGolgi yeast	CYP2C19 inhib	PostGolgi ctrl	CYP2C9 inhib
COC(=O)C1=C(C)N(CCc2ccc(OC)c(OC)c2)C(=O)C1	0.8	0.4	-6	65*	10	16
Cc1ccc2c(COC(=O)C3=COCCO3)cc(=O)oc2c1	0.9	0.9	27	11	-1	8
Cc1cc(N)n2ncc(-c3cccc(Br)c3)c2n1	0.3	0.6	0	39	33*	72*
Cc1ccc(C2C(C#N)=C(N)Oc3cc4c(cc32)OCO4)cc1 (stereo not drawn)	0.3	0.3	-5	72*	14	74*
COc1ccc(C)cc1N(CC(N)=O)S(=O)(=O)c1ccc(C)cc1	0.5	0.1	-8	90*	-3	54*
Cc1cccc2cc(C(c3nnnn3Cc3ccccc3)N3CCN(C)CC3)c(=O)[nH]c12 (stereo not drawn)	1	1	.	2	.	2
N#Cc1ccccc1NC(=O)CSc1nnc(-c2ccccc2O)n1-c1ccccc1	0.4	0.7	-1	33	17	64*
COc1cc(-c2nc3cnccn3c2Nc2ccc(C)cc2)ccc1O	0.5	0.2	-8	80*	34*	55*
O=C(Cn1c(NCCO)nc2ccccc21)NCCc1ccccc1	1.1	0.5	-1	46	38*	-7
COc1ccc(C(=O)N=c2sc3c(C)ccc(OC)c3n2C)cc1	0.5	0.7	0	30	-2	53*
COc1ccc(C(=O)n2nc(C)cc2Nc2ccccc2)cc1	0.2	1	-1	2	10	75*
CC(=O)N1CCN(C(=S)c2ccc(-c3ccc(Cl)cc3)o2)CC1	0.8	0.8	1	20	27	15
Cc1cc(C)c(C#N)c(SCC(=O)c2cc(C)n(CCc3ccccc3)c2C)n1	0.2	0.2	-10	82*	7	85*
S=C(c1ccc(-c2cccc(Cl)c2)o1)N1CCOCC1	0.8	0.5	13	50*	12	16
O=C(O)COc1c(F)c(F)c(C(F)(F)F)c(F)c1F	0.9	1	1	-2	10	14
CCOc1ccccc1OCC(=O)NN1Cc2ccccc2C1=N	1.3	1	-4	4	5	-26
CCCn1nnnc1SCC(=O)Nc1ccc(F)cc1	0.8	0	-5	96*	1	19
COc1cccc2cc(-c3nc(-c4cccs4)cs3)c(=O)oc12	0.2	0.6	-5	43	9	83*
COc1ccc(NC(=O)CN2CCN(CC(=O)Nc3ccc4c(c3)OCO4)CC2)cc1	0.8	0.8	19	18	1	18
CCCn1c(Nc2ccc(Cl)cc2)nc2ccccc21	1	1	2	-5	7	2
Cn1c(Cn2c(=O)sc3ccccc32)nnc1SCC(=O)N1CCc2ccccc21	.	.	0	.	-2	.
O=c1oc2cc(Oc3c([N+](=O)[O-])cc(C(F)(F)F)cc3[N+](=O)[O-])ccc2c2c1CCCC2	1.6	0.7	106*	33	85*	-58
COc1ccc(NC(=O)c2cc(-c3cccnc3)nc3c(C)c(C)ccc23)c(OC)c1	0.1	0.2	3	80*	5	86*
